# This is a sample that favours compounds with a hit; in the whole collection about 10% have one here.
# CCT chaperon mod – cytosolic chaperonin activity modulation; activity change, % (concentration not given with the values), hits read low; 0.3% of 360,000 active; AID 651819; purified chaperonin ATPase assay, HTRF ADP detection, 30 min; in the data active = activity change below about -30%
#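 TRiC (40 or 20 nM final, by batch activity) in 30 mM Tris pH 7.4, 100 mM KCl, 5 mM MgCl2, 1 mM DTT was treated with compound at 76 uM single dose, then 10 uM ATP, 30 min at 37 °C. ADP was read by HTRF Transcreener.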
# Sfp inh – inhibitors of Bacillus subtilis Sfp phosphopantetheinyl transferase. 3.5% of 310,000 active. AID 1490. Potency, µM, for inactives: largest response in the series, negative = inhibition, actives largely listed as inhibitors. Biochemical Sfp PPTase activity, qHTS. Q9F4F7;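 also: the enzyme is Sfp with the accession as filed and its product quenches rhodamine fluorescence; potency is read from the fitted curve at half-maximal effect; 0% = enzyme reaction without inhibitor and -100% = no enzyme wells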
#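 With Hepes-Na pH 7.6 buffer containing 10 mM MgCl2, Sfp (15 nM) modified BHQ-2-YbbR (12.5 uM) using rhodamine-CoA (5 uM). Two reads 30 minutes apart at 525/598 nm yielded each well's rate.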
# Mm-Cpn inhibitor – blocks the Methanococcus maripaludis chaperonin Mm-Cpn; purified Mm-Cpn ATPase, ADP Transcreener TR-FRET; 0.031% of 330,000 active; Potency, µM (highest dose often 76.9 µM), for the others: at the highest dose activity, negative = inhibition, hits mostly inhibitors; AID 504842; also: potency is read from the fitted curve at half-maximal effect; nearly all actives have a fitted effect of over 80% in size
#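 25 nM Mm-CPN + cpd, 10 min 37°C; + 10 uM ATP, 30 min 37°C; buffer 30 mM Tris pH 7.4, 100 mM KCl, 5 mM MgCl2, 1 mM DTT; Transcreener ADP HTRF detection 30 min RT.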
# G9a block – G9a (human) methyltransferase inhibition | G9a H3K9 monomethylation, AlphaScreen, 2 h | Potency, µM (highest dose often 102 µM), for the others: top-dose activity, negative = inhibition, usual class: inhibitors | 8.8% of 350,000 active | Q96KQ7; also: potency is read from the fitted curve at half-maximal effect; nearly all actives have a fitted effect of over 75% in size
# Target sequence (Q96KQ7 913-1193 limits assumed): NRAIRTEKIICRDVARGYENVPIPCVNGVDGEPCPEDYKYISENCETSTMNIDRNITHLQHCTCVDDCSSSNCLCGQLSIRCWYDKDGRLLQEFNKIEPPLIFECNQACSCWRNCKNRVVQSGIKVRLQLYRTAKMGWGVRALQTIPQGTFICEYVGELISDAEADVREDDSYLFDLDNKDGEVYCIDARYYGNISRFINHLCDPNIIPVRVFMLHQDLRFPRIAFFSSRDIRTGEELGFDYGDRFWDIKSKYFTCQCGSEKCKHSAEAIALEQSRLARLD
#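 Chemiluminescent proximity detection of H3K9 monomethylation, read after 10 min bead incubation in the dark. Reaction: 20 nM G9a, 500 nM biotin-H3K9 peptide, 20 uM SAM cofactor, 2 h, room temperature, following 15 min enzyme-compound preincubation.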
# VDR inhibitor – vitamin D3 receptor (human) inhibition | P11473 | VDR-SRC2-3 peptide fluorescence polarization, 2 h | Potency, µM, for the others: max response, negative = inhibition, usual class: inhibitors | 0.93% of 400,000 active; also: potency is read from the fitted curve at half-maximal effect
#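 Fluorescence polarization assay of small-molecule disruption of VDR binding to coregulator peptide SRC2-3. Compounds and controls pin-transferred, then read after 2 h incubation at ambient room temperature.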
# PLK1 PBD inh – blocks phosphopeptide binding to human PLK1 polo-box domain; Potency, µM, inactives show max response, negative = inhibition, actives largely listed as inhibitors; 2.8% of 360,000 active; P53350; Plk1 PBD binding of FITC phosphopeptide, fluorescence polarization; also: potency is read from the fitted curve at half-maximal effect; series mostly up to about 57 µM; nearly all actives have a fitted effect of over 65% in size
# Active calls of the source: *; ? = inconclusive; . = not tested or not shown; [ ] = remark or other dose. Unless noted, calls follow the shape of the dose curve; as a rule, active = well fitted curve in the direction sought with a large enough effect; inconclusive = small, poorly fitted or top-dose-only effect, or another doubt; inactive = no such curve, though single readings can be large; an effect the other way counts as inactive or inconclusive. Unless noted, % is scaled to controls: 0 for no effect and ±100 for the full control effect.
SMILES,CCT chaperon mod,Sfp inh,Mm-Cpn inhibitor,G9a block,VDR inhibitor,PLK1 PBD inh
Cc1ccc(NC(=O)C2CC(=O)Nc3ncnn32)cc1Cl (configuration not stated),-1,0%,0%,27%[12.7 µM],-17%,27µM*
Cc1nc2c(ccc3nc(NC(=O)c4ccc5c(c4)OCCO5)sc32)s1,0,?,-6%,28µM*,14%,-7%
COc1cc2c(cc1OC)C(Cc1ccc(O)cc1)N(C)CC2 (configuration not stated),0,19%,1%,50µM*,14%,-7%
CCS(=O)(=O)n1nc(-c2ccc(Cl)cc2)nc1SCc1ccccc1,-2,-2%,1%,7.1µM*,-20%,-19%
Cc1ccccc1Nc1nc(CSc2nnnn2-c2ccccc2)cs1,-5,45µM*,-21%,40µM*,4%,?
CCOC(=O)c1c(C)oc2ccc(N(C(C)=O)S(=O)(=O)c3c(C)cc(C)cc3C)cc12,.,.,.,-2%[59 µM],-2%,.
Cc1occc1-c1nnc(SCC(=O)NCCc2ccccc2)o1,0,12%,-2%,-1%,9%,-8%
O=C(/C=C/c1ccc(F)cc1)N1CCN(Cc2ccccc2)CC1,-2,.,.,.,-1%,4%
CC(=O)N1CC(C)Oc2ccc(S(=O)(=O)NC(CC(=O)O)c3ccccc3C)cc21 (configuration not stated),0,20%,0%,50µM*,-19%,-9%
CCOc1ccc(NC(=O)C2CCCN(c3ccc(Sc4ccc(C)cc4)nn3)C2)cc1 (configuration not stated),.,.,.,10%[59 µM],-1%,.
O=C(NCC(c1ccc2c(c1)OCO2)N1CCOCC1)C(=O)Nc1ccc(Cl)cc1 (configuration not stated),.,.,.,12%[59 µM],-9%,.
NS(=O)(=O)c1ccc(Nc2nc(-c3ccc(O)cc3O)cs2)cc1,2,-11%,2%,1%[59 µM],7%,-5%
CCc1cccc(NC(=O)Cn2c(=O)n(Cc3ccccc3)c(=O)c3c(C)c(C(=O)N(C)C)sc32)c1,.,.,.,5%[59 µM],4%,.
Cn1cccc1/C=C1\SC(=S)N(NC(=O)c2ccccc2)C1=O,-4,-22%,-2%,?,0%,39%
Cc1nc(N2C(=O)c3oc4ccccc4c(=O)c3C2c2ccccc2F)sc1C (configuration not stated),.,.,.,15%[59 µM],-12%,.
Cc1ccc(C)c(NCc2n[nH]c(=S)n2-c2ccccc2)c1,0,22%,1%,.,1%,0%
Cc1oc(-c2ccc(Cl)cc2)nc1CN1CCC(C(=O)NCc2cccnc2)CC1,-2,?,-1%,3%[59 µM],-1%,-10%
NC(C(=O)O)c1cc(O)c(Cl)c(O)c1 (configuration not stated),.,23%,.,21%[59 µM],2%,.
Clc1ccc(OCCN2CCCCC2)c(Cl)c1,-5,-16%,-3%,11µM*,16%,-10%
NC(=O)CSc1nnc(NC(=O)c2ccc(S(=O)(=O)N3CCOCC3)cc2)s1,-58*,-6%,1%,.,21%,-2%
CN1CCN(c2ccc(Cl)cc2NC(=O)c2ccc(S(=O)(=O)N(C)C)cc2)CC1,1,-4%,-3%,-14%,-6%,-2%
Cc1ccc(S(=O)(=O)NC(C(=O)Oc2ccc3c(C)c(Cl)c(=O)oc3c2)c2ccccc2)cc1 (configuration not stated),-1,-9%,-7%,7.9µM*,?,?
CCOC(=O)c1cc(-c2ccccc2)n(CCCC(=O)Nc2ccc(C)c(Cl)c2)c1C,.,.,.,-34%[59 µM],7%,.
